In all, about 35,000 sequences were measured (“fluorescence intensity (a.u.)”: median about 10,000, highest 2% from about 52,000 on). This excerpt belongs to a sample that is enriched for the highest values.
target: T1, OsWOX13 (Oryza sativa, UniProt Q5QMM3 1-267); assay: protein-binding microarray (RPBM); PBS, 2% BSA, 51.3 ng/ul salmon testes DNA, 50 uM zinc acetate, 200 nM TF, 25 C, 1 h; high values mean tight binding; details: protein: recombinant; tags: N-terminal polyhistidine and DsRed monomer fusion (pET32a); label: CyDye5-dUTP incorporated in the synthesized complementary strand; 3' TTTTT single-stranded linker to array surface; dsDNA, one strand shown
T1 sequence: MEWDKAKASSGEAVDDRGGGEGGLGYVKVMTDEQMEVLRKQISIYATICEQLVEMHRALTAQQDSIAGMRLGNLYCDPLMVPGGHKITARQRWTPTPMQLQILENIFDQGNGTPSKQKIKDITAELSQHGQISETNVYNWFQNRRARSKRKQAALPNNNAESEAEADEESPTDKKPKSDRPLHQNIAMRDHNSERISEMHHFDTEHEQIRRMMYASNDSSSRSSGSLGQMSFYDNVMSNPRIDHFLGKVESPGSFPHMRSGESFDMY
Outline: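 Transcription factors, each fused N-terminally to a polyhistidine tag and DsRed, were expressed in E. coli BL21-CodonPlus and purified on Ni–NTA. A custom Agilent array was made double-stranded by primer extension with Cy5-dUTP and blocked with 2% BSA. It was incubated with 200 nM protein in PBS, 2% BSA, salmon testes DNA and 50 µM zinc acetate at 25 °C for 1 h, then washed. The binding signal is per-feature fluorescence intensity (arbitrary units) read on an Axon 4000B scanner.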

In order of falling binding signal:
1. TTCTATGATTGATTGGTCGATAGGAAGACATATAACAGCGCGGAGTCACCTAGTGCAG  65500 fluorescence intensity (a.u.)
2. ATTAATTAATTAGTGATCATACATAATTGAGGTGATTTATCGGAGTCACCTAGTGCAG  65000 fluorescence intensity (a.u.)
3. TTAATTGATTTAGTTGGTGACCTTATATCTTGTTTAGATACGGAGTCACCTAGTGCAG  60600 fluorescence intensity (a.u.)
4. TTGATTTGGTTGATTGCCTCCTTCGTTCGTCCACGCTCAACGGAGTCACCTAGTGCAG  57100 fluorescence intensity (a.u.)
5. GGTTTGATTGGTTGGAAACAGAGGGGTTCTACTGCTGCGACGGAGTCACCTAGTGCAG  55700 fluorescence intensity (a.u.)
6. TATTAATTGAGTGAGATTTGGGGTATTCAGTCGACTGGCACGGAGTCACCTAGTGCAG  54900 fluorescence intensity (a.u.)
7. AATGATTGACAATACTTAGATTTCTTCCCTTAATTACATCCGGAGTCACCTAGTGCAG  54400 fluorescence intensity (a.u.)
8. CTCTGATAGATTGCGACCTTCTTGTTGTTTAACAACGTTACGGAGTCACCTAGTGCAG  54000 fluorescence intensity (a.u.)
9. TATTTTAGATTGATATACAATCTTTTGTGGTGTTAGCACTCGGAGTCACCTAGTGCAG  52900 fluorescence intensity (a.u.)
10. CTGATGATTGGTCAGCAGAGAAGACAGGTGGGATATCGAGCGGAGTCACCTAGTGCAG  52900 fluorescence intensity (a.u.)
11. CTTTGACAGATTGGTGGGAGATAAGAGAAATGAGGAGGTGCGGAGTCACCTAGTGCAG  51900 fluorescence intensity (a.u.)
12. AATTGTCCCTGATTGACACCTCTTACTTGACCCTTCTTTCCGGAGTCACCTAGTGCAG  42600 fluorescence intensity (a.u.)
13. ACTTGCATGCTTAATTGATTTAGTTGGTGACCTTATATCTCGGAGTCACCTAGTGCAG  37800 fluorescence intensity (a.u.)
14. ATATAATTATAATTTATTTTATTGTGACTTGATTTATCATCGGAGTCACCTAGTGCAG  36400 fluorescence intensity (a.u.)
15. ATCAATCAATCAATCAATCAGCAAAGAGCATCCCAAACAACGGAGTCACCTAGTGCAG  33900 fluorescence intensity (a.u.)
16. GTATTAATTGGGGTGATTCATGACAACGATGAGATATTAACGGAGTCACCTAGTGCAG  32700 fluorescence intensity (a.u.)
17. TTTGATTGTGGTTATTGCACTGAAATTTTACAGATATTGTCGGAGTCACCTAGTGCAG  31800 fluorescence intensity (a.u.)
18. TGTTGATTTGCTACCCTTCCTTCCGTCCTCAACATTATCACGGAGTCACCTAGTGCAG  31600 fluorescence intensity (a.u.)
19. TAAACTTAATTTTAAAATCATAATTCAGAAATGTGGTGAACGGAGTCACCTAGTGCAG  30500 fluorescence intensity (a.u.)
20. TCTGAGATTTATTGATTAGATTATAACGTAATCGTTGTTACGGAGTCACCTAGTGCAG  29300 fluorescence intensity (a.u.)
21. CCGTGCTGCATGATTGACCAAACAGACCATGTTGGTTTTGCGGAGTCACCTAGTGCAG  29000 fluorescence intensity (a.u.)
22. ATATTCAGCTGATTGGGGCATTGGGTATTTGCAGTGAGCACGGAGTCACCTAGTGCAG  18500 fluorescence intensity (a.u.)
23. TTGATTGCCTCAGGTGGTCCGGACACCGTCTCAACATCCACGGAGTCACCTAGTGCAG  17700 fluorescence intensity (a.u.)
24. TACTAATGATTTTATGTAGAACATCATCACATATCTTATACGGAGTCACCTAGTGCAG  15800 fluorescence intensity (a.u.)
25. CCCAATTAAATAATGCCAATTGGGTTTGATCTAATGCTGGCGGAGTCACCTAGTGCAG  15200 fluorescence intensity (a.u.)
26. TTCGAATCTCTGATTGGGAGTTCAGGTCAGAGACGTTCAGCGGAGTCACCTAGTGCAG  14700 fluorescence intensity (a.u.)
27. GTAGATATTGATGATTTATATAACTTTGTTGTTGATGACTCGGAGTCACCTAGTGCAG  14500 fluorescence intensity (a.u.)
28. TGAAAGAAGAGATGATTGGGAAACACCATTAATAGGGTGGCGGAGTCACCTAGTGCAG  10500 fluorescence intensity (a.u.)
29. GATTTATTGACATCTATATGAATATAGACATTGATAAAAGCGGAGTCACCTAGTGCAG  8710 fluorescence intensity (a.u.)
30. CCCTAATCCCATTTAATCAGCACAGCTTCTTAATTACTCCCGGAGTCACCTAGTGCAG  6810 fluorescence intensity (a.u.)
31. ATAACATTATCATTATAGACATTGATATATGAGATAATAGCGGAGTCACCTAGTGCAG  6010 fluorescence intensity (a.u.)
32. TGTCGTCAAAATTTGATGGAATTCACACGAATTTAGCAACCGGAGTCACCTAGTGCAG  5150 fluorescence intensity (a.u.)
33. ACACACAGCGGCAAAATTGACACATTACACATCAGGAATCCGGAGTCACCTAGTGCAG  5060 fluorescence intensity (a.u.)
34. GAGCAGCAGCTTAATTGGATCATCGAATCTCGCACCGCCACGGAGTCACCTAGTGCAG  4860 fluorescence intensity (a.u.)
35. GAAGTTATTAACAAATTAGATACATCTCTTGTTTAGATTACGGAGTCACCTAGTGCAG  4700 fluorescence intensity (a.u.)
36. AAGGTTGTTAATTACAAACCATGTTTCGTACTACAACTCTCGGAGTCACCTAGTGCAG  4580 fluorescence intensity (a.u.)
37. ATCCCTAATACGATTTACATGATTAGAGGAGAGACAATTTCGGAGTCACCTAGTGCAG  4470 fluorescence intensity (a.u.)
38. TAATAATAATAATAATAATAATAATAATAACACATCGCACCGGAGTCACCTAGTGCAG  4120 fluorescence intensity (a.u.)
39. GTGCATTATCGATCATAATTAGCAGGTGAGAGATATTTAACGGAGTCACCTAGTGCAG  4060 fluorescence intensity (a.u.)
40. ATGACTTGACGAGGTAAATAAAATTGGACCGGGCAGCAAACGGAGTCACCTAGTGCAG  3900 fluorescence intensity (a.u.)
41. TTGCTATTTGTTGGTTTGATTTATTGCTACTGCAACAGATCGGAGTCACCTAGTGCAG  3880 fluorescence intensity (a.u.)
42. ACGTGATACATCTTGTTCTAGATTTGTTTAATTTAAGCCACGGAGTCACCTAGTGCAG  3240 fluorescence intensity (a.u.)

Source: paper PMC7819943, “Rice protein-binding microarrays: a tool to detect cis-acting elements near promoter regions in rice”
